Laboratory results from the supplement of paper PMC10646978.
± gives the standard deviation.

Tests used:
Settings in all cases: modulator concentration 10 µM
[1] = test system: RAW-Dual (murine macrophage reporter line); assay: NF-kB reporter (SEAP) activity fold change vs agonist alone; higher = enhanced NF-kB activity
Method in brief: (§1)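 In 384-well plates holding 50 000 RAW-Dual murine macrophage reporter cells per well, compound at 10 μM final was pre-incubated for 1 hour at 37 °C, after which a PRR agonist was added overnight. Supernatant SEAP read with QUANTI-Blue at 620 nm absorbance reported NF-κB, and Lucia luciferase read with QUANTI-Luc luminescence reported IRF. Fold change values come from dividing each reporter signal by the mean of agonist-only control wells on the same plate, averaged over replicate plates with propagated errors.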

[2] = test system: RAW-Dual (murine macrophage reporter line); assay: IRF reporter (Lucia luciferase) activity fold change vs agonist alone; higher = enhanced IRF activity
Method in brief: as §1

[3] = test system: RAW-Dual (murine macrophage reporter line); assay: viability score (confluency relative to resting cells, overnight) (fraction); higher = more viable, active = viable (0.7 or more)
Method in brief: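 RAW-Dual macrophages in 384-well plates were incubated overnight with compound, final concentration 10 μM. Confluency images from IncuCyte were processed in IncuCyte software into two masks covering all imaged wells. The viability score is each well's confluency relative to resting cells, and a compound met the cutoff when both masks exceeded 70% of resting cells.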

[4] = agonist: CpG ODN 1826 0.5 ug/mL

Row | Structure (SMILES) | NF-kB reporter [1, 4] | NF-kB reporter ([1]; agonist: LPS 0.1 ug/mL) | NF-kB reporter ([1]; agonist: MPLA […]) | IRF reporter ([2]; agonist: 3'3'-cGAMP 10 ug/mL) | IRF reporter ([2]; agonist: LPS 0.1 ug/mL) | IRF reporter ([2]; agonist: MPLA […]) | viability score [3]
1 | COc1ccc(C2N3CC4(C)CN2CC(C)(C3)C4=O)cc1 (stereo not given) | 1.03 ± 0.17 | 0.973 ± 0.093 | 0.947 ± 0.082 | 1.03 ± 0.027 | 1.32 ± 0.2 | 1.27 ± 0.15 | 1 (active)
2 | CC(=O)OC(OC(C)=O)c1ccc([N+](=O)[O-])s1 | 0.0633 ± 0.01 | 0.0636 ± 0.0089 | 0.156 ± 0.012 | 0.0166 ± 0.0041 | 0.0362 ± 0.0098 | 0.0457 ± 0.011 | 0.177 (inactive)
3 | CC[C@@H]([C@H](C)O)n1ncn(-c2ccc(N3CCN(c4ccc(OC[C@@H]5CO[C@@](Cn6cncn6)(c6ccc(F)cc6F)C5)cc4)CC3)cc2)c1=O | 0.947 ± 0.14 | 0.893 ± 0.068 | 1.07 ± 0.1 | 1.1 ± 0.055 | 1.18 ± 0.091 | 1.36 ± 0.12 | 1.02 (active)
4 | Cc1cccc(OCC(=O)Nc2cccc([N+](=O)[O-])c2)c1C | 0.982 ± 0.16 | 1.17 ± 0.14 | 1.03 ± 0.11 | 0.947 ± 0.028 | 1.21 ± 0.23 | 1.24 ± 0.21 | 0.974 (active)
5 | CC(=O)C(C(=O)Nc1ccc(F)cc1)C(c1ccc(Cl)cc1Cl)C(C#N)C#N (stereo not given) | 0.894 ± 0.054 | 0.93 ± 0.057 | 0.915 ± 0.093 | 0.903 ± 0.04 | 1.1 ± 0.075 | 1.02 ± 0.26 | 1.01 (active)
6 | O=C(C1=C(O)C(=O)N(c2nccs2)C1c1ccccc1)c1cc2ccccc2o1 (stereo not given) | 0.928 ± 0.054 | 1.57 ± 0.12 | 0.97 ± 0.062 | 0.664 ± 0.026 | 0.967 ± 0.19 | 0.885 ± 0.082 | 0.997 (active)
7 | COc1cccc(S(=O)(=O)NCc2sc(-c3ccccc3)nc2C)c1 | 1.26 ± 0.12 | 1.1 ± 0.086 | 0.901 ± 0.045 | 0.922 ± 0.059 | 1.11 ± 0.12 | 1.16 ± 0.28 | 0.942 (active)
8 | Cc1ccc(C2(O)C=CC(C)(C(Cl)(Cl)Cl)C=C2)cc1 (stereo not given) | 0.687 ± 0.054 | 0.974 ± 0.063 | 1.02 ± 0.067 | 0.455 ± 0.093 | 0.989 ± 0.047 | 0.915 ± 0.14 | 1 (active)
9 | Oc1ccc(N=Cc2ccccc2F)cc1 | 0.861 ± 0.099 | 0.887 ± 0.079 | 1.1 ± 0.064 | 0.304 ± 0.012 | 0.686 ± 0.028 | 1.36 ± 0.14 | 0.879 (active)
10 | COc1ccc(CNCc2ccc3ccccc3c2)cc1OC | 0.722 ± 0.064 | 1 ± 0.07 | 0.943 ± 0.05 | 0.784 ± 0.035 | 1.04 ± 0.059 | 0.961 ± 0.2 | 0.999 (active)
11 | Cl.Cl.OCCOCCN1CCN(C(c2ccccc2)c2ccc(Cl)cc2)CC1 (stereo not given) | 1.21 ± 0.051 | 1.51 ± 0.12 | 2.68 ± 0.22 | 0.726 ± 0.034 | 1.27 ± 0.25 | 1.45 ± 0.37 | 0.965 (active)
12 | O=c1cc(O)c(Cl)c[nH]1 | 0.953 ± 0.11 | 0.952 ± 0.15 | 1 ± 0.052 | 1.01 ± 0.12 | 0.925 ± 0.033 | 0.839 ± 0.13 | 0.996 (active)
13 | Cc1ccc(C(=O)C(C)CN2CCCCC2)cc1.Cl (stereo not given) | 0.981 ± 0.13 | 1.05 ± 0.14 | 0.908 ± 0.052 | 0.895 ± 0.032 | 1.27 ± 0.41 | 1.43 ± 0.15 | 0.956 (active)
14 | CCOc1ccc2nc(SC(c3ccccc3)c3ccccc3)sc2c1 | 1.01 ± 0.17 | 0.967 ± 0.099 | 0.974 ± 0.14 | 1.01 ± 0.036 | 1.2 ± 0.18 | 1.04 ± 0.31 | 0.661 (inactive)
15 | CCOC(N)=O | 0.962 ± 0.13 | 1.09 ± 0.24 | 0.948 ± 0.068 | 0.927 ± 0.057 | 1.32 ± 0.28 | 1.02 ± 0.14 | 1.01 (active)
16 | CCN(CC)C(=O)/C(C#N)=C/c1cc(O)c(O)c([N+](=O)[O-])c1 | 1.23 ± 0.23 | 1.08 ± 0.45 | 0.864 ± 0.055 | 0.905 ± 0.035 | 1.22 ± 0.43 | 1.11 ± 0.095 | 0.992 (active)
17 | COc1cc2c(cc1OC)CN(CCc1ccc(NC(=O)c3cccc4c(=O)c5cccc(OC)c5[nH]c34)cc1)CC2 | 0.0904 ± 0.022 | 1.43 ± 0.075 | 1.2 ± 0.088 | 0.132 ± 0.0091 | 1.42 ± 0.26 | 1.6 ± 0.15 | 0.971 (active)
18 | CCC(=O)N1c2ccccc2NC2=C(C(=O)CC(c3ccccc3Cl)C2)C1c1ccc(C)cc1 (stereo not given) | 1.02 ± 0.17 | 0.983 ± 0.079 | 0.961 ± 0.15 | 0.837 ± 0.022 | 1.2 ± 0.17 | 1.23 ± 0.36 | 1.01 (active)
19 | O=C(Cc1ccc(F)cc1)NCC1CCCN1c1ccccc1 (stereo not given) | 1.21 ± 0.11 | 1.1 ± 0.083 | 1.09 ± 0.029 | 0.677 ± 0.043 | 1.12 ± 0.077 | 0.893 ± 0.13 | 0.992 (active)
20 | O=[N+]([O-])c1ccccc1S(=O)(=O)NCc1ccc2c(c1)OCO2 | 1 ± 0.088 | 0.988 ± 0.075 | 0.937 ± 0.092 | 0.89 ± 0.028 | 1.05 ± 0.14 | 1.09 ± 0.2 | 1.03 (active)
21 | COC(=O)NN=Cc1cccs1 | 1.04 ± 0.19 | 1.05 ± 0.084 | 0.974 ± 0.11 | 0.987 ± 0.031 | 1 ± 0.096 | 1.22 ± 0.21 | 0.997 (active)
22 | COc1cc(Nc2ncc3c(n2)-c2ccc(Cl)cc2C(c2c(F)cccc2OC)=NC3)ccc1C(=O)O | 0.416 ± 0.036 | 0.72 ± 0.038 | 0.775 ± 0.081 | 0.974 ± 0.045 | 1.06 ± 0.062 | 1.06 ± 0.15 | 0.92 (active)
23 | CC(C)NCC(O)COc1ccc(CCOCC2CC2)cc1.Cl (stereo not given) | 0.952 ± 0.13 | 1.2 ± 0.25 | 0.968 ± 0.068 | 0.907 ± 0.032 | 1.57 ± 0.17 | 1.31 ± 0.1 | 0.981 (active)
24 | N[C@H]1CONC1=O | 1.08 ± 0.13 | 1.06 ± 0.057 | 1.03 ± 0.074 | 1.02 ± 0.1 | 0.957 ± 0.039 | 0.949 ± 0.1 | 1.01 (active)
25 | O=c1c(CN2CCC(O)(c3ccc(Br)cc3)CC2)coc2ccccc12 | 0.712 ± 0.056 | 0.953 ± 0.059 | 1.07 ± 0.066 | 0.676 ± 0.032 | 1.07 ± 0.14 | 0.85 ± 0.12 | 1.01 (active)
